Compounds without any hit were thinned out: in the full panel of roughly 83,000, 20% have a hit.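 The test compound was applied at a single concentration to cells in 96-well plates for 48 hours, and percent growth was recorded.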 Unmarked numbers belong to inactive results. Calls of active or inactive are those of the source. The calls were made as follows: active = growth percent below 10; inactive = the rest.
Tests used:
Assay in all cases: NCI-60 one-dose screen, 48 h (100 = growth as untreated, 0 = no growth, -100 = all killed)
Conditions in all cases: 10 µM unless noted
RPMI-8226 leukemia = tested on: RPMI-8226 leukemia
OVCAR-8 ovarian = tested on: OVCAR-8 ovarian
OVCAR-5 ovarian = tested on: OVCAR-5 ovarian
OVCAR-4 ovarian = tested on: OVCAR-4 ovarian
SK-OV-3 ovarian = tested on: SK-OV-3 ovarian
IGROV1 ovarian = tested on: IGROV1 ovarian
OVCAR-3 ovarian = tested on: OVCAR-3 ovarian
HS 578T breast = tested on: HS 578T breast
NCI/ADR-RES ovarian = tested on: NCI/ADR-RES ovarian
T-47D breast = tested on: T-47D breast

SMILES | growth (RPMI-8226 leukemia) | growth (OVCAR-8 ovarian) | growth (OVCAR-5 ovarian) | growth (OVCAR-4 ovarian) [%] | growth (SK-OV-3 ovarian) | growth (IGROV1 ovarian) [%] | growth (OVCAR-3 ovarian) | growth (HS 578T breast) | growth (NCI/ADR-RES ovarian) | growth (T-47D breast)
NNC(=O)C1CC2c3ccccc3C1c1ccccc12 (stereo not given) | 90.1% | 102% | 99.4% | 106 | 112% | 110 | 102% | 102% | 103% | 112%
COc1ccc(/C=C/C(=O)Nc2cccnc2Nc2ccc(F)cc2)cc1 | 88.6% | 92.7% | 104% | 91.1 | 101% | 117 | 112% | 103% | 93.1% | 87.7%
COc1ccc2nc3cc(Cl)ccc3c(N3CCN(c4ccnc(Nc5ccc(F)cc5)n4)CC3)c2c1 | 63.4% | 75.8% | 95% | 64.8 | 111% | 87.5 | 82.4% | 94.2% | 71.3% | 54.5%
COc1ccc2c(c1)C(=O)c1c-2c(OCCCN(C)C)nc2cc(Br)ccc12 | 73.4% | 3.85% (active) | -46% (active) | 88.6 | 81.3% | 71.3 | 89.1% | 81.4% | 65.6% | 84%
N#Cc1c2ccccc2c2n1-c1ccccc1OC(c1ccccc1)C2=O (stereo not given) | 18.1% | 11.6% | 56.1% | 14.6 | 65.4% | 43 | 41.1% | 40.1% | 14% | 23.2%
CCCC[N+](CCCC)=c1ccc2nc3c(C)cc(N(CC)CC)cc3sc-2c1 | -48.2% (active) | 5.84% (active) | 4.55% (active) | 22.9 | -8.75% (active) | 43.2 | -23.3% (active) | 6.6% (active) | -11.9% (active) | -23.3% (active)
COc1ccc(-c2cnnn2-c2cc(OC)c3c(c2)OCO3)cc1 | 9.18% (active) | 13.1% | 45.1% | 64.7 | -1.59% (active) | 17.9 | -37.5% (active) | 5.54% (active) | 12.1% | 50.3%
COc1ccc(C2CC(c3ccc(OC)c(OC)c3)=NN2C(=O)c2cc(OC)c(OC)c(OC)c2)cc1 (stereo not given) | 50.2% | 34.2% | 66.5% | 58.8 | 30.3% | 31.5 | -45.1% (active) | -14% (active) | 13% | 36.4%
Cc1ccccc1-c1cc(Cc2ccccc2O)c(=O)[nH]n1 | 78.6% | 91.8% | 118% | 106 | 253% | 86.6 | 100% | 104% | 111% | 200%
CSc1nc2c(c(=O)n1C)C(c1ccccc1)C1=C(N2)/C(=C/c2ccccc2)CCC1 (stereo not given) | 39.5% | 63.7% | 113% | 68.3 | 107% | 47.2 | 52.8% | 61% | 38.3% | 57%

Reference: PubChem BioAssay (NCI)
